PubChem BioAssay (Tox21)
Results filed as inconclusive are left out. Where a call stands in place of a potency, no number is given. Unmarked numbers belong to inactive results. The source made the active and inactive calls. Unless noted, calls come from the whole dose curve; as a rule, active = well fitted curve in the direction sought with a large enough effect in the repeat runs; inconclusive = weak or mixed curves; inactive = no such curve, though single readings can be large; an effect the other way counts as inactive or inconclusive.

How the values were obtained:
[1] = qHTS assay to identify small molecule antagonists of the vitamin D receptor (VDR) signaling pathway - cell viability counter screen (AID 743225); note: nearly all actives have a fitted effect of over 50% in size; note: potency is the fitted concentration of half-maximal effect
Summary of the method: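 Viability counter screen run in the same wells as the beta-lactamase reporter assay: HEK 293T VDR-UAS-bla cells, 16 h compound exposure at 37C with 3 nM (final) 1-alpha,25-dihydroxyvitamin D3. CellTiter-Glo luminescence, 30 min, room temperature.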

[2] = qHTS assay to identify small molecule agonists of the NFkB signaling pathway (AID 1159509; active = well fitted curve in the direction sought with a large enough effect in the signal ratio in the repeat runs, not every such curve was filed as active; the % refers to the signal ratio; note: series mostly up to about 61 µM)
Summary of the method: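 Agonist activity was read as beta-lactamase-driven FRET change (460 and 530 nm emission, 405 nm excitation) following 1.5 hr substrate loading at room temperature. Beforehand, ME-180 NFkB-bla reporter cells were treated with compounds for 5 hr at 37 C.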

[3] = qHTS assay to identify small molecule agonists of the NFkB signaling pathway - cell viability counter screen (AID 1159515; calls by dose curve; note: nearly all actives have a fitted effect of over 55% in size; note: potency is the fitted concentration of half-maximal effect)
Summary of the method: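 Plate 2,000 NFkB-bla ME-180 cells/well; incubate overnight. Add compounds, 5 hr at 37 C. Add FRET substrate, 1.5 hr RT. Add CellTiter-Glo, 30 min RT; read luminescence.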

[4] = qHTS assay to identify small molecule agonists of the endoplasmic reticulum stress response signaling pathway (AID 1159516; active = well fitted activation curve with a large enough effect in the signal ratio in the repeat runs, not every such curve was filed as active; the % refers to the signal ratio)
Summary of the method: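 Beta-lactamase expression from the ER stress response element in HeLa reporter cells is quantified with the LiveBLAzer B/G FRET substrate, read at 405 nm excitation after 2 hr at room temperature, following 5 hr compound treatment at 37 C.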

[5] = molecular target: Nuclear receptor ROR-gamma (Homo sapiens) (UniProt P51449); experiment: qHTS assay to identify small molecule antagonists of the retinoid-related orphan receptor gamma (ROR-gamma) signaling pathway (AID 1159521; note: nearly all actives have a fitted effect of over 50% in size; note: potency is the fitted concentration of half-maximal effect)
Summary of the method: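 Luminescence readout (ONE-Glo, 30 min RT) after 16 h doxycycline induction; loss of signal scored as antagonism. CHO cells with TET-inducible RORγ and RORE-LUC reporter; compounds added 2 h before 1 uM final doxycycline.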

[6] = qHTS assay to identify small molecule agonists of the AP-1 signaling pathway - cell viability counter screen (AID 1159525; calls by dose curve; note: nearly all actives have a fitted effect of over 55% in size; note: potency is the fitted concentration of half-maximal effect)
Summary of the method: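 Same-well cytotoxicity counter screen of the Tox21 10K library in ME-180 cells. The readout is ATP-dependent luminescence after 5 h compound treatment. Data are normalised to DMSO and tetra n-octyl ammonium bromide controls.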

[7] = molecular target: Retinoic acid receptor RXR-alpha (Homo sapiens) (UniProt P19793); experiment: qHTS assay to identify small molecule agonists of the RXR signaling pathway (AID 1159527; calls by dose curve; note: nearly all actives have a fitted effect of over 35% in size)
Chain of Retinoic acid receptor RXR-alpha (Homo sapiens) (P19793 whole entry, looked up): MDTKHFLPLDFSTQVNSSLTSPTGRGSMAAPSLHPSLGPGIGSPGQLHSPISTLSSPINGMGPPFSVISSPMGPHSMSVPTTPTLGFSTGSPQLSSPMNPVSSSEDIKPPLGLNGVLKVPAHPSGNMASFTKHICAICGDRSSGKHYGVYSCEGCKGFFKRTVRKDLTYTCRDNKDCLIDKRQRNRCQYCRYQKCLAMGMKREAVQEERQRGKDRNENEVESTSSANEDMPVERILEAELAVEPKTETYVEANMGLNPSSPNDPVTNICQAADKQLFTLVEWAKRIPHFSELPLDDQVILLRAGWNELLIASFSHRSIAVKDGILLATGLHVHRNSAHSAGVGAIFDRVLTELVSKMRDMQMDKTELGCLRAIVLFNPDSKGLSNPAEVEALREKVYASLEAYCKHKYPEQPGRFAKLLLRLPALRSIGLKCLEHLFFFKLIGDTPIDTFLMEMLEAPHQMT
Summary of the method: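 Agonist mode; 9-cis retinoic acid positive control. HEK 293T UAS-bla reporter cells, 2% charcoal-stripped FBS, 16 hr compound exposure at 37 C/5% CO2. LiveBLAzer B/G FRET substrate 2 hr RT; ex 405, em 460/530 nm.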

[8] = qHTS assay to identify small molecule antagonists of the retinoid acid receptor (RAR) signaling pathway - cell viability counter screen (AID 1159551); note: nearly all actives have a fitted effect of over 35% in size; note: potency is the fitted concentration of half-maximal effect
Summary of the method: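 Viability of C3RL4 cells is quantified from ATP by luminescence after 6 h treatment at 37 C with compounds and 1 uM retinol.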

[9] = qHTS assay to identify small molecule agonists of the vitamin D receptor (VDR) signaling pathway - cell viability counter screen (AID 743224); note: series mostly up to about 63 µM; nearly all actives have a fitted effect of over 50% in size
Summary of the method: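 In parallel with the bla FRET readout, cytotoxicity toward VDR-bla cells after 16 h compound exposure was assessed by CellTiter-Glo, with luminescence recorded after a 30 min room-temperature incubation.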

[10] = qHTS assay to identify small molecule agonists of the AP-1 signaling pathway (AID 1159526; calls by dose curve)
[11] = qHTS assay to identify small molecule agonists of the RXR signaling pathway - cell viability counter screen (AID 1159529); note: series mostly up to about 77 µM; nearly all actives have a fitted effect of over 50% in size
Summary of the method: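 Luminescence from CellTiter-Glo (30 min, RT) measured viability in the same wells as the beta-lactamase reporter readout. Cells: GeneBLAzer RXR-alpha HEK 293T, 2% charcoal-stripped FBS. Compound exposure 16 hr, 37 C.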

[12] = qHTS assay to identify small molecule antagonists of the retinoic acid receptor (RAR) signaling pathway (AID 1159552; note: nearly all actives have a fitted effect of over 50% in size; note: potency is the fitted concentration of half-maximal effect)
Summary of the method: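 Luminescence from a RARE luciferase reporter in C3RL4 cells served as read-out. Cells received compounds together with 1 uM final retinol and incubated 6 hr at 37 C before detection reagent was added for 30 min at room temperature.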

[13] = qHTS assay to identify small molecule agonists of the retinoic acid receptor (RAR) signaling pathway (AID 1159553); note: potency is the fitted concentration of half-maximal effect
Summary of the method: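 Compounds dissolved in DMSO were pinned onto C3RL4 cells seeded the previous day, and plates were held 6 hr at 37 C. RARE-driven luciferase output was then read by luminescence.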

[14] = qHTS assay to identify small molecule antagonists of the retinoid-related orphan receptor gamma (ROR-gamma) signaling pathway - cell viability counter screen (AID 1159520); note: nearly all actives have a fitted effect of over 50% in size
Summary of the method: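 Tet-on ROR gamma CHO cells were given compounds for 2 hr, then doxycycline hyclate at 1 uM final, and incubated 16 hr at 37 C. Viability was measured as ATP content by CellTiter-Glo luminescence.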

[15] = qHTS assay to identify small molecule antagonists of the estrogen related receptor (ERR) signaling pathway - cell viability counter screen (AID 1224818);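 note: series mostly up to about 46 µM; viability measured after 17.5 h of compound exposure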
Summary of the method: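 Cytotoxicity check run alongside the ERR antagonist screen: cells exposed to test compounds 17.5 h at 37 C, viability taken as CellTiter-Fluor fluorescence intensity.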

[16] = qHTS assay to identify small molecule antagonists of the estrogen related receptor signaling pathway with the pleiotropic PPARgamma coactivator (PGC) cell viability counter screen (AID 1224822;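 note: series mostly up to about 46 µM; viability read after 17.5 h compound exposure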)
Summary of the method: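 Viable cell signal (CellTiter-Fluor, 30 min, 37 C/5% CO2) was measured in PGC/ERR cells after a 17.5 h compound incubation.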

Structure (SMILES) | Potency [1] | outcome [2] | Potency [3] | Potency [4] | Potency [5] | Potency [6] | Potency [7] | Potency [8] | Potency [9] | outcome [10] | Potency [11] | Potency [12] | Potency [13] | Potency [14] | outcome [15] | outcome [16]
CCN(CC)c1ccc(C(=C2C=CC(=[N+](CC)CC)C=C2)c2ccc(S(=O)(=O)O)cc2S(=O)(=O)[O-])cc1 | inactive | inactive | 43.6 µM (active) | inactive | 12.2 µM (active) | 19.5 µM (active) | inactive | 15.4 µM (active) |  |  |  |  |  |  |  | 
CC(C)C(=O)OCCOc1ccccc1 | inactive | inactive | inactive | inactive | inactive | inactive |  | inactive | inactive | inactive | inactive | inactive | inactive |  |  | 
O=S(=O)(O)CO |  | inactive | inactive | inactive |  | inactive |  | inactive | inactive | inactive | inactive |  | inactive | inactive |  | 
C[C@@H]1C[C@H]2[C@@H]3CCC4=CC(=O)C=C[C@]4(C)[C@@]3(F)[C@@H](O)C[C@]2(C)[C@@]1(O)C(=O)COP(=O)(O)O | inactive | inactive | inactive | inactive |  | inactive | inactive | inactive | inactive | inactive | inactive |  |  | inactive |  | 
CCC(CO)(CO)CO | inactive | inactive | inactive | inactive |  | inactive |  | inactive | inactive | inactive |  | inactive | inactive | inactive |  | 
Cc1cc([N+](=O)[O-])ccc1N | inactive | inactive | inactive | inactive |  | inactive |  | inactive | inactive | inactive | inactive | inactive | inactive | inactive |  | 
CC(C)(C)C1(CCc2ccc(Cl)cc2)CO1 (stereo not given) | inactive | inactive | inactive | inactive |  | inactive | inactive | inactive | inactive |  | inactive |  |  |  |  | 
CC(C)C(O)C(C)(C)CO (stereo not given) | inactive | inactive | inactive | inactive |  | inactive |  |  | inactive |  | inactive | 5.01 µM (active) | inactive |  |  | 
C=C(C)c1ccccc1 | inactive | inactive | inactive | inactive |  | inactive |  | inactive | inactive | inactive |  | inactive |  | inactive |  | 
COc1ccc(/C=C/C(=O)c2ccc(OC)cc2OC)cc1 | inactive | inactive | inactive | inactive | inactive | inactive |  | inactive | inactive |  |  |  | 29.8 µM (active) |  |  | 
O=P(O)(O)Oc1ccccc1 | inactive | inactive | inactive | inactive | inactive | inactive | inactive | inactive | inactive | inactive | inactive | inactive |  |  |  | 
CCC1CCC(CCC(=O)O)C1 (stereo not given) |  | inactive | inactive | inactive |  | inactive |  | inactive | inactive | inactive | inactive | inactive |  | inactive |  | 
O=C(Oc1ccccc1)c1ccc2ccccc2c1O | inactive | inactive | inactive | inactive |  | inactive |  | inactive |  | inactive |  | inactive | 0.864 µM (active) | inactive |  | 
OCC(CO)n1cnc(-c2ccc(F)cc2)c1-c1ccnc(Oc2ccccc2)n1 | inactive | inactive | inactive | inactive | inactive | inactive |  | inactive | inactive | inactive | inactive |  |  |  |  | 
COC(CC(C)CCCC(C)(C)O)OC (stereo not given) | inactive | inactive | inactive | inactive | inactive | inactive | inactive | inactive | inactive | inactive | inactive | inactive | inactive |  |  | 
CCNc1nc(N)nc(Cl)n1 | inactive | inactive | inactive | inactive |  | inactive |  | inactive | inactive | inactive | inactive | 21.7 µM (active) |  | inactive |  | 
CCCCCCCC(=O)Oc1c(Br)cc(C#N)cc1Br |  | inactive | inactive | inactive | 48.4 µM (active) | inactive |  | inactive |  | inactive |  |  |  |  |  | 
Cc1cccc(C)c1NC(=O)c1cc(S(N)(=O)=O)c(Cl)cc1O | inactive | inactive | inactive | inactive |  | inactive |  | inactive | inactive | inactive |  |  |  | inactive |  | 
CNCc1ccc(NC(=O)c2c[nH]c3c2C(=O)CCC3)cc1 | inactive | inactive | inactive | inactive |  | inactive | inactive | inactive | inactive | inactive |  | inactive |  | inactive |  | 
CCN(CC)CCNC(=O)c1cc(Cl)c(N)cc1OC | inactive | inactive | inactive | inactive |  | inactive |  | inactive | inactive | inactive | inactive |  |  | inactive | inactive | inactive
CCCCCCCCCCCSCC(=O)O | 21.9 µM (active) | inactive | inactive | inactive |  | inactive |  | inactive | inactive | inactive |  | inactive | inactive | inactive |  | 
Cc1ccc(Cl)cc1N | inactive | inactive | inactive | inactive | inactive | inactive | inactive | inactive | inactive | inactive | inactive | inactive | inactive |  |  | 
